Assay results taken from PubChem BioAssay AID1002 (National Center for Advancing Translational Sciences (NCATS), 2008).
Active and inactive are the calls of the source.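 Rule for the calls: active = compound given an inhibitor call from its dose-response curve against AmpC beta-lactamase with detergent added; inactive = the rest.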

Target: Beta-lactamase (Escherichia coli (strain K12)) (UniProt P00811)
Experiment: Confirmation Concentration-Response Assay for Inhibitors of AmpC Beta-Lactamase (assay with detergent)
Details: purified AmpC, nitrocefin absorbance 480 nm, 0.01% Triton
Description: NIH Molecular Libraries Screening Centers Network [MLSCN] NIH Chemical Genomics Center [NCGC] MLSCN Grant: MH079825-01 Assay Provider: Shoichet, Brian K. This aggregation profiling approach exploits the sensitivity of aggregate formation to detergent. Inhibition of b-lactamase is measured in the presence and absence of 0.01% Triton X-100 (Feng 2007). This particular assay is a confirmation of previous qHTS (Inglese, 2006), Pubchem AID 584, assay with presence of 0.01% Triton X-100. For a related assay without detergent, see AID 585. Compounds that inhibit only in the absence of detergent are considered likely promiscuous aggregators. In this confirmation assay, AmpC activity was measured by following the absorbance at 480 nm. Nitrocefin is a chromogenic substrate: while nitrocefin is yellow (lmax 390 nm), the product of its hydrolysis is red (lmax 486 nm, 17,000 M-1). AmpC beta-lactamase was provided by Prof Brian Shoichet's lab, UCSF.
Buffer: 1. 20 mM phosphate buffer, pH 7.0, 0.01 % Triton X-100 2. Reagents/Controls. 3. Buffer in row 32 as negative control (no enzyme). 4. 3 nM AmpC final concentration in rows 1-31. Assay Steps: Six uL of reagents were dispensed to 1536-well Greiner black clear bottom plates. Compounds (23 nL) were transferred via Kalypsys PinTool. The plates were incubated for 15 min at room temperature, and then 2 uL of 800 uM solution of nitrocefin was added to start the reaction. The plates were immediately transferred to and read every 20 seconds for 3 minutes on ViewLux (Perkin-Elmer) High-throughput CCD imager using 480 nm absorbance protocol.

Beta-lactamase (Escherichia coli (strain K12)), sequence (P00811 whole entry, looked up): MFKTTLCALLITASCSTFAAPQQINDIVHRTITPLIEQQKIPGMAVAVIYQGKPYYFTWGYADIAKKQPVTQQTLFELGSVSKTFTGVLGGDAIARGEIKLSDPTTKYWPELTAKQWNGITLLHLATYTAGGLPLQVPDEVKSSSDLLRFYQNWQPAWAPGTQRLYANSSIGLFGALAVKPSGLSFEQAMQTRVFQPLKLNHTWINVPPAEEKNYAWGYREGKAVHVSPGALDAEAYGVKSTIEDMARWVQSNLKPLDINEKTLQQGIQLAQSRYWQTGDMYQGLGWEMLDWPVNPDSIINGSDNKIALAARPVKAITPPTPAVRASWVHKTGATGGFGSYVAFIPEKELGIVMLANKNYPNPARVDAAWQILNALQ

SMILES	Potency
Cc1ccccc1CS(=O)(=O)c1nnc([C@H](CC(C)C)NC(=O)OC(C)(C)C)o1	11 µM (active)
CC(C)(C)OC(=O)N[C@@H](Cc1ccccc1)c1nnc(S(=O)(=O)Cc2cccc(F)c2)o1	15 µM (active)
CC(C)[C@H](NC(=O)OC(C)(C)C)c1nnc(S(=O)(=O)Cc2c(F)cccc2Cl)o1	1.8 µM (active)
CCC(C)[C@@H](NC(=O)OC(C)(C)C)c1nnc(S(=O)(=O)Cc2cccc(C)c2)o1 (some centres undefined)	10 µM (active)
CC(C)(C)OC(=O)N[C@@H](Cc1ccccc1)c1nnc(S(=O)(=O)Cc2ccccc2)o1	16 µM (active)
CC(C)C[C@H](N)c1nnc(S(=O)(=O)Cc2cccc(F)c2)o1	8.6 µM (active)
CC[C@@H](C)[C@H](NC(=O)OC(C)(C)C)c1nnc(S(=O)(=O)Cc2cc(C)ccc2C)o1	10 µM (active)
COC(=O)CS(=O)(=O)c1nnc([C@H](Cc2ccccc2)NC(=O)OC(C)(C)C)o1	9.4 µM (active)
CC(C)(C)OC(=O)NCCc1nnc(S(=O)(=O)Cc2ccc(Cl)cc2Cl)o1	0.066 µM (active)
